Screening results (PubChem BioAssay)
GLD-1 RNA inh: GLD-1-TGE RNA interaction inhibition (C. elegans); Q17339; purified GLD-1 + fluorescein TGE RNA, fluorescence polarization; inhibition, % at 5.96 µM; 320,000 compounds, 0.44% hits; AID 2280;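 active means percent inhibition above a per-plate cutoff, the plate mean of test compounds plus 3 SD, cut at about 30% in these data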;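 further: 0% = DMSO wells with GLD-1 and probe and 100% = wells lacking GLD-1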
Bcl-xL primary: inhibitors of human Bcl-xL; GST-Bcl-xL / FITC-Bim BH3 peptide fluorescence polarization; inhibition, % at 10.9 µM; 320,000 compounds, 0.7% hits; AID 2129;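 active means inhibition above the mean of all tested compounds plus 3 SD, cutoff set per campaign, cut at about 30% in these data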;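 further: 0% = DMSO wells and 100% = unlabeled Bim-BH3 peptide competitor; inhibitors lower millipolarization by displacing the labeled peptide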
MEX-5 binding: C. elegans MEX-5 TCR-2 RNA binding activity. Q9XUB2. MEX-5/FITC-TCR2 RNA binding, fluorescence polarization; stronger effect = lower value. activity score (negative = inhibition of binding), % at 10 µM. 300,000 compounds, 0.38% hits. AID 1832;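 active means inhibition past about -25% in most replicates, and total fluorescence under double the plate's negative control median, limit read from the data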;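 further: 0% = DMSO and -100% = 5 µM competing unlabeled TCR2 RNA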
MCL1 BIM primary: inhibitors of human MCL1 binding to BIM-BH3 peptide | Q07820 | GST-MCL1 / FITC-Bim-BH3 fluorescence polarization | inhibition, % at 10.9 µM | 320,000 compounds, 0.68% hits;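 active means inhibition above the mean inhibition of all tested compounds plus 3 SD, set per campaign, cut at about 40% in these data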;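 further: 0% = DMSO wells and 100% = unlabeled Bim-BH3 peptide control; higher means more loss of mP so more displacement of Bim peptide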
E coli Lon inh: E. coli protease La inhibition | 360,000 compounds, 0.42% hits | AID 602123 | P0A9M0 | purified E. coli Lon protease, fluorescence polarization | inhibition, % at 7.94 µM; in the data active means inhibition above about 13%, passing the limit was not always enough;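 further: 0% = enzyme with probe and DMSO and 100% = no enzyme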
Target sequence (P0A9M0 whole entry, looked up): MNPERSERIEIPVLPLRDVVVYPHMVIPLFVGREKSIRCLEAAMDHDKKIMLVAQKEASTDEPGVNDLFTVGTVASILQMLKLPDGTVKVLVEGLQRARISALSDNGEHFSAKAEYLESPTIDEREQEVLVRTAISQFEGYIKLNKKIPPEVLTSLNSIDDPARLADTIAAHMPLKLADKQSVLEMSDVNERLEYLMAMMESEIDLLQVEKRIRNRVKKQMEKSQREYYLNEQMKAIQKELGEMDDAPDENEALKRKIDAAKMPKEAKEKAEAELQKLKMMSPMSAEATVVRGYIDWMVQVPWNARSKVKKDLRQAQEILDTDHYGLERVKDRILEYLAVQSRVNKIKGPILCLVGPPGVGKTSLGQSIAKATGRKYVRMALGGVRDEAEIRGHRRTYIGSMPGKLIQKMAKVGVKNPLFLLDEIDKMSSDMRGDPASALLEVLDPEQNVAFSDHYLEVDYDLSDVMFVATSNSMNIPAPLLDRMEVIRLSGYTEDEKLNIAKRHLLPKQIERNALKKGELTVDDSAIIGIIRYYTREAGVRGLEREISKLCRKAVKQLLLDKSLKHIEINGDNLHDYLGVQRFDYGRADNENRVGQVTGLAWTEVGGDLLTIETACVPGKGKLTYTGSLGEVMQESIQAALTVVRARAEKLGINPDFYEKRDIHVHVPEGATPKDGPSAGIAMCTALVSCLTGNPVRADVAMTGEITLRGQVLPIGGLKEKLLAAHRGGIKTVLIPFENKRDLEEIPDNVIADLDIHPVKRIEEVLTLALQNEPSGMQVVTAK
EBV gp42 block: blocks Epstein-Barr virus glycoprotein 42 binding; Fluorescence polarization binding assay, mP read-out; inhibition, % (tested at 21.74 µM); 220,000 compounds, 0.42% hits; in the data active means inhibition above about 50%
GLD-1 TGE cf: confirmation of C. elegans GLD-1 TGE RNA binding inhibitors | GLD-1/FL-TGE RNA fluorescence polarization, biochemical | 550 compounds, 10% hits | shares compounds with GLD-1 RNA inh | inhibition, % at 5.96 µM;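 active means average inhibition across triplicates above the hit cutoff set in the primary screen, cut at about 32% in these data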;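 further: 0% = GLD-1 with RNA probe and DMSO and 100% = wells lacking GLD-1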
An asterisk follows results filed as active; . = not tested or not shown. A selection: hits, their analogues and other compounds. The true share with any hit is near 1.5%.

SMILES | GLD-1 RNA inh | Bcl-xL primary | MEX-5 binding | MCL1 BIM primary | E coli Lon inh | EBV gp42 block | GLD-1 TGE cf
O=C(c1ccc2c(=O)n3c(nc2c1)CCCCC3)N1CCN(c2ccc([N+](=O)[O-])cc2)CC1 | 0.4 | 6.1 | -2.2 | 5.2 | -0.9 | . | .
CN1C=CC=C/C1=C1/N=C(c2ccccc2)OC1=O | -3.1 | 7.3 | 2.1 | 3.0 | 0.9 | -0.1 | .
CC[n+]1c(/C=C/N(C)c2ccccc2)oc2ccc(Cl)cc21 | -14.3 | 7.2 | -2.9 | 9.7 | 4.6 | -17.2 | .
CC(=O)Nc1c2c3c(cccc3n(C)c1=O)C(=O)c1ccccc1-2 | 32.0* | 47.1* | -6.8 | 49.9* | 9.4 | 9.4 | 8.2
COc1ccccc1-c1cnn2c(NC3CCCC3)cc(C)nc12 | 66.1* | -1.6 | -0.1 | 2.0 | -3.4 | . | -2.4
Cc1ccc(C(=O)N2CCN(S(=O)(=O)c3ccc(C)c([N+](=O)[O-])c3)C2)cc1 | -0.6 | 3.7 | 0.4 | -5.4 | -4.1 | 3.6 | .
O=C(NC1CCCCC1)C1c2ccccc2OCC(=O)N1Cc1ccccn1 (stereo not drawn) | . | . | . | . | 0.4 | . | .
C=CCn1c(=O)[nH]c(=O)c2c(N)c(C(=O)c3ccc(OC)cc3)sc21 | . | . | . | . | -5.4 | . | .
CC(=O)Nc1cccc(Oc2nc(-c3ccccn3)nc3ccccc23)c1 | 31.2* | 1.0 | -34.7* | -3.8 | -1.0 | -1.7 | -3.3
COc1cc(C(=O)N(C)CC2CCN(CCc3cccc(C(F)(F)F)c3)CC2)ccc1C | -3.1 | 2.5 | -0.1 | 4.2 | 2.4 | . | .
Cc1ccc(S(=O)(=O)/N=C(/c2ccc(F)cc2)N2CCCCC2)cc1 | 2.2 | 3.8 | -2.2 | -0.3 | -9.6 | -4.6 | .
COCC(=O)NCc1ccc2c(c1)cc(C)n2C | 35.6* | 30.1 | -1.4 | 33.1 | 11.4 | 14.8 | 13.8
CCOC(=O)C1=C(Cc2ccc(F)cc2)C(=O)c2ccccc2C1=O | 66.2* | 34.6* | 0.0 | 40.6* | -9.2 | -0.5 | 2.4
CC(C)(C)CC(=O)Nc1nnc(SCC(=O)N2CCCCC2)s1 | 1.5 | 2.7 | 1.0 | -4.8 | -1.1 | . | .
NNc1nc(C(F)(F)F)nc2ccccc12 | 2.1 | -10.1 | 14.8 | -14.5 | 2.8 | -3.5 | .
CCOCCCn1c(=NC(=O)c2cccnc2)c(C(=O)OCC)cc2c(=O)n3ccccc3nc21 | -4.5 | 10.2 | 1.3 | 14.6 | -12.0 | -3.1 | .
O=C(NC1=NCCS1)c1cc(-c2ccc(F)cc2)nc2ccccc12 | -2.0 | 5.2 | -2.1 | 14.8 | 1.3 | -18.2 | .
COc1ccccc1C(C(=O)NC1CCCC1)N(C(=O)c1csnn1)C1CC1 (stereo not drawn) | -6.0 | -2.9 | -0.1 | -12.3 | 5.2 | . | .
COc1cc([N+](=O)[O-])ccc1-c1ccc(/C=N\n2cnnc2)o1 | . | . | -11.6 | . | 4.6 | . | .
O=C(CN(C1CCCCC1)S(=O)(=O)c1ccccc1)N1CCCC1 | 0.2 | 1.8 | -0.7 | 10.5 | -7.3 | -15.5 | .
CC(C)OCc1ccc(C(=O)N2CCN(CC(=O)N3CCCC3)CC2)cc1 | -3.6 | . | . | . | -0.3 | . | .
COC(=O)C(N)Cc1ccc(O)c(O)c1 (stereo not drawn) | 70.5* | 10.6 | -15.5 | 11.1 | 6.5 | -0.3 | 6.7
CCOC(=O)CC1=C(C(=O)OCC)C(c2ccc(OC)cc2OC)C(C#N)=C(N)O1 (stereo not drawn) | 34.7* | 39.4* | -9.0 | 42.6* | 2.8 | 0.6 | 9.9
CCOC(=O)c1ccc2ncc(C(=O)OCC)c(NCc3ccco3)c2c1 | 38.8* | 32.9* | -3.5 | 30.3 | -3.2 | 2.4 | 3.1
COc1cccc(CN2CCC(n3nccc3NC(=O)CCCc3ccccc3)CC2)c1 | -7.4 | 0.1 | 0.4 | 0.6 | 1.6 | . | .
SMILES | GLD-1 RNA inh | Bcl-xL primary | MEX-5 binding | MCL1 BIM primary | E coli Lon inh | EBV gp42 block | GLD-1 TGE cf
CC1CN(C(=O)C2CC2)C(C)CN1C(=O)C1CC1 (stereo not drawn) | 34.0* | 1.7 | -1.1 | 2.5 | -3.6 | -11.6 | -4.7
CCOC(=O)CC1=C(C(=O)OCC)C(c2ccc(C)o2)C(C#N)=C(N)O1 (stereo not drawn) | 34.0* | 37.3* | -19.3 | 31.4 | 11.4 | -5.6 | 6.9
O=C(NC1CC1)C1CC(=O)N(c2cccc(Cl)c2)C1 (stereo not drawn) | 4.5 | 6.2 | 1.6 | 3.9 | 9.5 | . | .
O=C(O)[C@@H]1[C@@H]2C[C@@H]2CN1c1ncccc1[N+](=O)[O-] | 38.9* | 47.2* | -3.1 | 46.9* | 7.2 | 10.4 | -1.6
COc1ccc(Cl)cc1C(=O)Nc1nc(C)cc(C)n1 | -5.9 | 2.0 | -0.1 | 2.4 | 2.2 | . | .
O=C1Nc2ccccc2C1(O)c1ccccc1O (stereo not drawn) | -0.2 | 4.0 | 0.3 | 4.9 | -5.2 | . | .
COCCN1CN(S(=O)(=O)c2cccc(Cl)c2)c2nc3ccccc3nc21 | 17.9 | 20.5 | -4.7 | 12.1 | 2.9 | . | .
Cc1ccc(C)c(C(C)NC(=O)Cc2cccs2)c1 (stereo not drawn) | 9.4 | -1.2 | -0.1 | 10.4 | -0.8 | . | .
COc1cc(/C=N/n2c(COc3ccccc3)n[nH]c2=S)cc(Br)c1O | -3.5 | 1.5 | -10.3 | -1.9 | 5.6 | . | .
Cc1cc2c(c(=O)o1)C(c1ccc([N+](=O)[O-])o1)C(C#N)=C(N)O2 (stereo not drawn) | 36.4* | 46.0* | -11.0 | 47.3* | -4.0 | -2.1 | -6.1
CC(=O)Nc1ccc(-c2ccnc3c2CC(C(=O)Nc2cccc(N(C)C)c2)O3)cc1 (stereo not drawn) | . | . | . | . | 1.0 | . | .
N=c1oc2ccccc2cc1-c1nc(-c2ccccc2)cs1 | 2.3 | -0.9 | 2.5 | -1.5 | -21.4 | -2.1 | .
NS(=O)(=O)c1ccc2c(c1)C1C=CCC1C(C1CC=CCC1)N2 (stereo not drawn) | 33.9* | 46.0* | -0.4 | 43.7* | -18.5 | -2.0 | 8.7
COc1ccc(Cl)cc1NC(=O)c1nnn(CC(=O)Nc2ccc(C)c(C)c2)c1N | 3.8 | 2.4 | 0.4 | 3.7 | 4.4 | . | .
Nc1cccc2c1C(=O)N(CC(=O)NC13CC4CC(CC(C4)C1)C3)C2=O | 37.4* | 32.3* | -0.1 | 31.8 | 13.5 | 63.7* | 28.9
CCCCC1=CC2=CC(=O)C(C)(OC(=O)CC)C(=O)C2=CN1CC(C)C (stereo not drawn) | 31.1* | 34.5* | -9.5 | 41.2* | 6.6 | 9.2 | 22.3
CCN(c1ccccc1)S(=O)(=O)c1ccc(Cl)c(NC(=O)CSc2n[nH]c(N)n2)c1 | 38.6* | -0.6 | -0.4 | -1.9 | -0.9 | -16.7 | 0.1
CC(=O)Oc1cccc2c1C(=O)c1c(OC(C)=O)cc(C(=O)O)cc1C2=O | 51.9* | 18.6 | -15.7 | 10.4 | 2.4 | -20.3 | 41.5*
Cc1cnc(NC(=O)c2cccc(S(=O)(=O)N3CC(C)OC(C)C3)c2)s1 (stereo not drawn) | -1.8 | 0.8 | 1.7 | -1.9 | -0.1 | -12.3 | .
Cc1cccc(N2CCN(C(=O)CCCCCn3c(=S)[nH]c4ccc(N5CCOCC5)cc4c3=O)CC2)c1C | 2.9 | 4.1 | -4.2 | 4.3 | -6.3 | . | .
CCc1n[nH]c(=S)n1/N=C/c1cc(Br)c(O)c(OC)c1 | 56.0* | -4.6 | -3.8 | -5.6 | -15.7 | -11.4 | 6.7
